From PubChem BioAssay AID720485 (Milwaukee Institute for Drug Discovery, 2013) come the findings set out here.

Broadly, the inhibition is how much of the control response was suppressed.

In the test the test system is Hepatitis C virus NS3 helicase. Put plainly: HCV NS3 helicase inhibitors, retest, confirmation, biochemical, fluorescence polarization, ChemBridge library (AID 720485). The settings on record: NS3h binding to Cy5-dT15 DNA, at 100 µM, stronger effect = higher value.

This is one part of the list. A number with no mark means an inactive call.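 The calls were made as follows: active = percent inhibition of 50% or more; inactive = the rest.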

As to `CCOc1cc(C=C2C(=O)NC(=O)NC2=O)cc(Br)c1OCCOc1ccccc1C`, the inhibition is 23.5%.
